Experimental data: the supplement of paper PMC10849652
Of roughly 8,800 targets only a part is listed; those with a hit were picked by preference. About 0.5% of all pairs of compound and target were hits.

How the values were obtained:
Assay in all cases: log2 fold change, soluble protein after heating vs DMSO (PISA); higher = thermal stabilisation; K562 lysate, 10 uM; active = over 0.2 and 3.5 SD of the protein, either way, in both replicates (recomputed)
[1] = compound: Cc1cn(-c2cc(NC(=O)c3ccc(C)c(Nc4nccc(-c5cccnc5)n4)c3)cc(C(F)(F)F)c2)cn1 [nilotinib]
Procedure, shortened: (§1)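 K562 pellets were dounce-homogenised in PBS pH 7.4 containing 1 mM MgCl2, and the crude extract, at 1 mg/mL protein, was exposed to 10 μM compound for 30 min. Aliquots were heated for 3 min across 48°C-58°C, pooled, brought to 0.5% NP-40 at 4°C and spun at 21,000xg for 90 min, with the supernatant taken as soluble protein. TMTpro 16plex LC-MS/MS with equalised channel sums quantified that protein. Values are log-two fold changes in thermal stability relative to solvent controls, taken from duplicates.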

[2] = compound: Cc1nc(Nc2n[nH]c3c2CN(C(=O)N[C@H](CN(C)C)c2ccccc2)C3(C)C)c2sccc2n1
Procedure, shortened: as §1

[3] = compound: Cc1nc(Nc2ncc(C(=O)Nc3c(C)cccc3Cl)s2)cc(N2CCN(CCO)CC2)n1 [dasatinib]
Procedure, shortened: as §1

[4] = compound: Cc1ncc(-c2ccnc(Nc3ccc(S(C)(=O)=O)cc3)n2)n1C(C)C
Procedure, shortened: as §1

[5] = compound: Cn1cc(-c2ccc3c(c2)CCN3C(=O)Cc2cccc(C(F)(F)F)c2)c2c(N)ncnc21
Procedure, shortened: as §1

[6] = compound: Cn1cc(CNCC2CCN(c3ncc(C(=O)NO)cn3)CC2)c2ccccc21 [quisinostat]
Procedure, shortened: as §1

[7] = compound: Cn1cncc1[C@@](N)(c1ccc(Cl)cc1)c1ccc2c(c1)c(-c1cccc(Cl)c1)cc(=O)n2C [tipifarnib]
Procedure, shortened: as §1

[8] = compound: NC(=O)Nc1cc(-c2cccc(F)c2)sc1C(=O)N[C@H]1CCCNC1
Procedure, shortened: as §1

[9] = compound: NC(=O)c1cnc(N[C@@H]2CCCC[C@@H]2N)nc1Nc1cccc(-n2nccn2)c1
Procedure, shortened: as §1

[10] = compound: NC1(c2ccc(-c3nc4ccn5c(=O)[nH]nc5c4cc3-c3ccccc3)cc2)CCC1
Procedure, shortened: as §1

[11] = compound: NCC(=O)Nc1ccc(-n2nc(C(F)(F)F)cc2-c2ccc3c(ccc4ccccc43)c2)cc1
Procedure, shortened: as §1

[12] = compound: O=C(CCCCCCC(=O)Nc1ccccc1)NO [vorinostat]
Procedure, shortened: as §1

[13] = compound: O=C(O)c1ccc2c(c1)nc(Nc1cccc(Cl)c1)c1ccncc12 [silmitasertib]
Procedure, shortened: as §1

[14] = compound: O=C1NC(=O)C(c2cnc3ccccn23)=C1c1cn2c3c(cc(F)cc13)CN(C(=O)N1CCCCC1)CC2
Procedure, shortened: as §1

[15] = compound: c1cn2cc(-c3ccc4cn[nH]c4c3)nc(Nc3ccc(N4CCOCC4)cc3)c2n1 [entospletinib]
Procedure, shortened: as §1

Measured: log2 fold change

GSTCD (UniProt Q8NEC7)
Chain of UniProt Q8NEC7 (Q8NEC7 whole entry, looked up): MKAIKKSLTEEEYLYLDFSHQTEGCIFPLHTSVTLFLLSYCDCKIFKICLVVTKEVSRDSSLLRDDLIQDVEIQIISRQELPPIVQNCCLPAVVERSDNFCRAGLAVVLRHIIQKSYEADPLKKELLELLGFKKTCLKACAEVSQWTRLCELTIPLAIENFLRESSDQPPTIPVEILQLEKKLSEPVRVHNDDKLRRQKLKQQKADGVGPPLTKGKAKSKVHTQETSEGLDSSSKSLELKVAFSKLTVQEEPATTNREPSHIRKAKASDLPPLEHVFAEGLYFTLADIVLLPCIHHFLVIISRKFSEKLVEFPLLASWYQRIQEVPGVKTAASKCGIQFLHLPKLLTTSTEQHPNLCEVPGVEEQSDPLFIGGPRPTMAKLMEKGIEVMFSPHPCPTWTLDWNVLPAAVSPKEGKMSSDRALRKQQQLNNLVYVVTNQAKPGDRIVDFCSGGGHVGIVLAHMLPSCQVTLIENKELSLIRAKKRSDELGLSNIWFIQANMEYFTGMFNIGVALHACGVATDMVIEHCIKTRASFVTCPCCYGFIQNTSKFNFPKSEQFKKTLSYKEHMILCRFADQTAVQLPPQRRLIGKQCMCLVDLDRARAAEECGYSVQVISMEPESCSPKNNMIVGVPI
active: [12] -0.356
inactive: [1] 0.039 | [2] -0.04 | [3] -0.003 | [4] -0.005 | [5] -0.098 | [6] -0.053 | [7] 0.01 | [8] 0.08 | [9] -0.014 | [10] -0.008 | [11] -0.025 | [13] 0.024 | [14] -0.027 | [15] -0.066

HSP90AA4P (UniProt Q58FG1)
inactive: [1] -0.157 | [2] 0.052 | [3] 0.029 | [4] -0.062 | [5] 0.038 | [6] -0.145 | [7] 0.01 | [8] -0.065 | [9] -0.047 | [10] -0.024 | [11] 0.026 | [12] 0.047 | [13] -0.087 | [14] -0.047 | [15] 0.017

HNRNPD isoform 2 (UniProt Q14103)
Chain of UniProt Q14103 (Q14103 whole entry, looked up): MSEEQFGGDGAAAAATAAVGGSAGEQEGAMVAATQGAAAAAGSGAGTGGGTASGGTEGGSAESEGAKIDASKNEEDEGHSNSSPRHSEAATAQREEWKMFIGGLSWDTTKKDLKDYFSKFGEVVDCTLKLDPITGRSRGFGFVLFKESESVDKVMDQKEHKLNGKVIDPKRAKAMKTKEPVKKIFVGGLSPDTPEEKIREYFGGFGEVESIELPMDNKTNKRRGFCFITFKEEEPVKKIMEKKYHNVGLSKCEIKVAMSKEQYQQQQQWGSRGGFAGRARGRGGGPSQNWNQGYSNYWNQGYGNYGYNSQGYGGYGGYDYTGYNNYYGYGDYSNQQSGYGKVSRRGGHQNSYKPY
inactive: [1] -0.047 | [2] 0 | [3] -0.02 | [4] 0.009 | [5] -0.05 | [6] 0.139 | [7] 0.029 | [8] -0.025 | [9] 0.015 | [10] -0.008 | [11] 0.018 | [12] 0.155 | [13] 0.009 | [14] 0.063 | [15] -0.006

GRB10 (UniProt Q13322)
active: [12] -0.402
inactive: [1] 0.053 | [2] -0.028 | [3] -0.003 | [4] 0.026 | [5] 0.04 | [6] -0.065 | [7] -0.058 | [8] 0.008 | [9] -0.056 | [10] 0.008 | [11] -0.001 | [13] 0.065 | [14] 0.008 | [15] 0.007

HIST2H2AA3 (UniProt Q6FI13)
inactive: [1] 0.135 | [2] -0.098 | [3] 0.081 | [4] 0.035 | [5] -0.041 | [6] 0.064 | [7] 0.058 | [8] 0.076 | [9] 0.01 | [10] 0.048 | [11] -0.056 | [12] 0.12 | [13] -0.073 | [14] 0.068 | [15] -0.106

ICAM2 (UniProt P13598)
Chain of UniProt P13598 (P13598 whole entry, looked up): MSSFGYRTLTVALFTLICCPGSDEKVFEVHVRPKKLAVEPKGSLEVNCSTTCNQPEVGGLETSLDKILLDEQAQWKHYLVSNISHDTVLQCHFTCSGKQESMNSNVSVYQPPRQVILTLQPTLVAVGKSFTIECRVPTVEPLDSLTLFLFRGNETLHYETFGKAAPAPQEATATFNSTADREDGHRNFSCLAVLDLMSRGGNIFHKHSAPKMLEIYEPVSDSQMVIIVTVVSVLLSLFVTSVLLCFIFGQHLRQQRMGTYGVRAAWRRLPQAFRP
inactive: [1] 0.081 | [2] -0.077 | [3] 0.013 | [4] 0.012 | [5] -0.035 | [6] 0.007 | [7] -0.016 | [8] -0.018 | [9] -0.004 | [10] 0.018 | [11] -0.016 | [12] 0.148 | [13] -0.029 | [14] -0.021 | [15] -0.018

INTS1 (UniProt Q8N201)
inactive: [1] -0.041 | [2] 0.012 | [3] -0.087 | [4] 0.035 | [5] 0.028 | [6] -0.01 | [7] 0.017 | [8] 0.016 | [9] -0.038 | [10] 0.011 | [11] 0.014 | [13] 0.027 | [14] -0.034 | [15] 0.003
active: [12] -0.409

HDAC6 (UniProt Q9UBN7)
Chain of UniProt Q9UBN7 (Q9UBN7 whole entry, looked up): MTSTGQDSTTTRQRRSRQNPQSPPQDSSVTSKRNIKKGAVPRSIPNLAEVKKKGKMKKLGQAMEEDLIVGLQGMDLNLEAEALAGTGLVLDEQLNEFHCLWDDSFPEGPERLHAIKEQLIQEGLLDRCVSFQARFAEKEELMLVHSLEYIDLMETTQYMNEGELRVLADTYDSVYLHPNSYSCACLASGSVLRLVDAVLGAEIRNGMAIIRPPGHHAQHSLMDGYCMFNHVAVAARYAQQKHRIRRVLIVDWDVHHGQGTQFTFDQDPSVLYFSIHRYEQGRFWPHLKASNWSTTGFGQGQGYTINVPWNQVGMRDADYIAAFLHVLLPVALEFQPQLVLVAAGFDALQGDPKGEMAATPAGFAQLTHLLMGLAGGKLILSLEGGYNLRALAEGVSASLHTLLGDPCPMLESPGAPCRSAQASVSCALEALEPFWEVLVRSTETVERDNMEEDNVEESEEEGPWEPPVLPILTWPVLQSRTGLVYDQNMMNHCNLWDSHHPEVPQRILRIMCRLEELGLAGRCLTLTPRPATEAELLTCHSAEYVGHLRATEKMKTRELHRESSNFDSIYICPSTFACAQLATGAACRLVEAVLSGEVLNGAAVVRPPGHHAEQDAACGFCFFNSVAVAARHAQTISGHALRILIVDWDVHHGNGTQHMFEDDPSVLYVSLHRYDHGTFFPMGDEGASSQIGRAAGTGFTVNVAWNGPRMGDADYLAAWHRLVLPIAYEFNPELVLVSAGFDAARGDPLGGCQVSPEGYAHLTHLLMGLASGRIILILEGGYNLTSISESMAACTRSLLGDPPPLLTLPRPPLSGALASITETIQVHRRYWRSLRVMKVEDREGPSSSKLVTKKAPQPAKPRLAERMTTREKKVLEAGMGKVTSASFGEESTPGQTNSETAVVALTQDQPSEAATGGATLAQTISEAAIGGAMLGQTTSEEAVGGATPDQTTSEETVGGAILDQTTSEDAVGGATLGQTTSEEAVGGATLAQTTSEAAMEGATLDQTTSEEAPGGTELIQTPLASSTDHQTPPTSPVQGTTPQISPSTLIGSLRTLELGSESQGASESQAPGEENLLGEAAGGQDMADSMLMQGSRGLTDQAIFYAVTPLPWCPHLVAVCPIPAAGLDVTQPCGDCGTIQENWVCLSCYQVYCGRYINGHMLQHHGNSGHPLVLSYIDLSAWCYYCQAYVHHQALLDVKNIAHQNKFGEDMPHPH
inactive: [1] 0.078 | [2] -0.016 | [3] -0.06 | [4] -0.034 | [5] 0.042 | [6] 0.031 | [7] 0.024 | [8] -0.01 | [9] 0.034 | [10] -0.027 | [11] -0.039 | [13] 0.016 | [14] -0.047 | [15] 0.007
active: [12] 0.513

GLB1 (UniProt P16278)
inactive: [1] -0.006 | [2] 0.03 | [3] -0.026 | [4] 0.023 | [5] 0.003 | [6] 0.03 | [7] 0.017 | [8] -0.016 | [9] -0.011 | [10] -0.022 | [11] 0.003 | [12] -0.013 | [13] -0.03 | [14] -0.043 | [15] -0.018

GMPS (UniProt P49915)
Chain of UniProt P49915 (P49915 whole entry, looked up): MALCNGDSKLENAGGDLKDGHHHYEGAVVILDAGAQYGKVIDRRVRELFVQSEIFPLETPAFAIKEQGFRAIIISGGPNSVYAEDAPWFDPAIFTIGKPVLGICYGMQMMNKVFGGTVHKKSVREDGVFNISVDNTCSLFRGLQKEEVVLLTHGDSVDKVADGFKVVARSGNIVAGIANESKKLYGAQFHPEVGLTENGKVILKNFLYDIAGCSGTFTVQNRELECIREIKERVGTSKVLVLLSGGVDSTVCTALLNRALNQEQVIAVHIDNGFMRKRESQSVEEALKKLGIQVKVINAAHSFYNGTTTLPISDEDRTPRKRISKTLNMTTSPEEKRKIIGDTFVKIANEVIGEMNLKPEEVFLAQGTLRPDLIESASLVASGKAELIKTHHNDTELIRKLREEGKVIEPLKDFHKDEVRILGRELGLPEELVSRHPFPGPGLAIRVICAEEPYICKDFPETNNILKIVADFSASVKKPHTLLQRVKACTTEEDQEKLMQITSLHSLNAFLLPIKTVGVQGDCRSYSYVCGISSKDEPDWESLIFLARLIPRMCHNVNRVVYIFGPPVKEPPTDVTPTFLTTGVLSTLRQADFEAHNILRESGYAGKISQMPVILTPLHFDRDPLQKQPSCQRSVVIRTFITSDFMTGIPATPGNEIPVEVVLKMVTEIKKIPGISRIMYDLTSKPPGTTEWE
inactive: [1] -0.006 | [2] -0.019 | [3] -0.016 | [4] 0 | [5] 0 | [6] 0.041 | [7] -0.008 | [8] 0.001 | [9] 0.001 | [10] 0.009 | [11] 0.017 | [13] 0.028 | [14] 0.002 | [15] 0.01
active: [12] -0.553

GSTM4 (UniProt Q03013)
Chain of UniProt Q03013 (Q03013 whole entry, looked up): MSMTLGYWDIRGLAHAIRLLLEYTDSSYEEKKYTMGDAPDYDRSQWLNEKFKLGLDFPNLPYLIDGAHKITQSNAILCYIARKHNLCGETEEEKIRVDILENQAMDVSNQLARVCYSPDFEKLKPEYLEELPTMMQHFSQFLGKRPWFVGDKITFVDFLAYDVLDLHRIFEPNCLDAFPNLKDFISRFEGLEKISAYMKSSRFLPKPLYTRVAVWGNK
active: [13] 0.301
inactive: [1] -0.163 | [2] 0.019 | [3] -0.047 | [4] 0.054 | [5] 0.118 | [6] 0.163 | [7] 0.008 | [8] -0.003 | [9] 0.024 | [10] -0.032 | [11] 0.025 | [12] 0.015 | [14] 0.012 | [15] -0.03

KCT2 (UniProt Q8NC54)
Chain of UniProt Q8NC54 (Q8NC54 whole entry, looked up): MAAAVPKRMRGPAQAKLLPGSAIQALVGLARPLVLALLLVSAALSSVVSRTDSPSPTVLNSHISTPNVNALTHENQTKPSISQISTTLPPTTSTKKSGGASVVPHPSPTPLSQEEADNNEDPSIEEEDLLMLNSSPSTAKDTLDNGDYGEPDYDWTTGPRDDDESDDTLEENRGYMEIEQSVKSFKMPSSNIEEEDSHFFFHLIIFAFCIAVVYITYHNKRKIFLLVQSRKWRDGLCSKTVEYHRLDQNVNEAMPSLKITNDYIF
inactive: [1] -0.034 | [2] 0.008 | [3] 0.025 | [4] -0.025 | [5] 0.043 | [6] 0.031 | [7] 0.001 | [8] 0.024 | [9] 0.051 | [10] 0.005 | [11] 0.015 | [12] 0.157 | [13] 0.005 | [14] -0.04 | [15] -0.026

H2AFY (UniProt O75367)
inactive: [1] 0.013 | [2] 0.003 | [3] -0.087 | [4] -0.003 | [5] 0.005 | [6] -0.099 | [7] 0.005 | [8] 0.058 | [9] 0.001 | [10] -0.034 | [11] 0.008 | [12] 0.142 | [13] -0.029 | [14] -0.02 | [15] 0.079

HMGN4 (UniProt O00479)
inactive: [1] 0.049 | [2] -0.072 | [3] 0.192 | [4] 0.009 | [5] 0.003 | [6] 0.171 | [7] 0.001 | [8] -0.019 | [9] 0.012 | [10] -0.028 | [11] -0.095 | [12] 0.192 | [13] -0.012 | [14] 0.067 | [15] 0.163

HAUS7 isoform 2 (UniProt Q99871)
Chain of UniProt Q99871 (Q99871 whole entry, looked up): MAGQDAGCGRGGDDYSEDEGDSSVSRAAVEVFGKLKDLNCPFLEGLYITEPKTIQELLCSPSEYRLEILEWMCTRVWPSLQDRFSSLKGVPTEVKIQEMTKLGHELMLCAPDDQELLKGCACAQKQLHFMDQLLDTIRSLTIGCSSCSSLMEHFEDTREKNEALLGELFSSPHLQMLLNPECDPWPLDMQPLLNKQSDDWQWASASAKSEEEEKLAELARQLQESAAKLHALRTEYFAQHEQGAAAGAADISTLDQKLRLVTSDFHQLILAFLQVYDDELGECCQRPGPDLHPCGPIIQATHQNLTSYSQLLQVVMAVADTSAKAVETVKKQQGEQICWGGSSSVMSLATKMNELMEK
inactive: [1] 0.021 | [2] 0.007 | [3] 0.015 | [4] 0.055 | [5] -0.026 | [6] -0.037 | [7] -0.011 | [8] 0.063 | [9] 0.024 | [10] -0.047 | [11] -0.091 | [13] -0.029 | [14] -0.026 | [15] -0.124
active: [12] -0.416

IARS2 (UniProt Q9NSE4)
inactive: [1] 0.016 | [2] -0.007 | [3] -0.021 | [4] 0.026 | [5] 0 | [6] 0.022 | [7] 0.006 | [8] 0.021 | [9] 0.02 | [10] -0.004 | [11] -0.002 | [12] 0.079 | [13] -0.01 | [14] -0.021 | [15] 0.01

GSK3A (UniProt P49840)
active: [4] 0.562
inactive: [1] 0.026 | [2] 0.425 | [3] 0.021 | [5] 0.048 | [6] -0.009 | [7] -0.008 | [8] -0.024 | [9] 0.099 | [10] -0.006 | [11] -0.019 | [12] 0.265 | [13] 0.382 | [14] 0.456 | [15] 0.014

IFITM3 (UniProt Q01628)
Chain of UniProt Q01628 (Q01628 whole entry, looked up): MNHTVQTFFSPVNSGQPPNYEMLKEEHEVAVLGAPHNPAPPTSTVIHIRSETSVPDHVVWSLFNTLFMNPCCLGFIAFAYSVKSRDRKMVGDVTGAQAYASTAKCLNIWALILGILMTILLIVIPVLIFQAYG
inactive: [1] 0.068 | [2] 0.055 | [3] 0.049 | [4] -0.013 | [5] 0.064 | [6] -0.069 | [7] -0.136 | [8] -0.044 | [9] -0.133 | [10] -0.051 | [11] -0.02 | [12] 0.067 | [13] -0.129 | [14] 0.069 | [15] 0.059

HAUS8 (UniProt Q9BT25)
active: [12] -0.38
inactive: [1] 0.025 | [2] 0.026 | [3] -0.073 | [4] 0.005 | [5] 0.015 | [6] -0.085 | [7] 0.004 | [8] 0.042 | [9] 0.02 | [10] 0.006 | [11] 0.083 | [13] 0.022 | [14] 0.018 | [15] -0.051

GNE isoform 2 (UniProt Q9Y223)
Chain of UniProt Q9Y223 (Q9Y223 whole entry, looked up): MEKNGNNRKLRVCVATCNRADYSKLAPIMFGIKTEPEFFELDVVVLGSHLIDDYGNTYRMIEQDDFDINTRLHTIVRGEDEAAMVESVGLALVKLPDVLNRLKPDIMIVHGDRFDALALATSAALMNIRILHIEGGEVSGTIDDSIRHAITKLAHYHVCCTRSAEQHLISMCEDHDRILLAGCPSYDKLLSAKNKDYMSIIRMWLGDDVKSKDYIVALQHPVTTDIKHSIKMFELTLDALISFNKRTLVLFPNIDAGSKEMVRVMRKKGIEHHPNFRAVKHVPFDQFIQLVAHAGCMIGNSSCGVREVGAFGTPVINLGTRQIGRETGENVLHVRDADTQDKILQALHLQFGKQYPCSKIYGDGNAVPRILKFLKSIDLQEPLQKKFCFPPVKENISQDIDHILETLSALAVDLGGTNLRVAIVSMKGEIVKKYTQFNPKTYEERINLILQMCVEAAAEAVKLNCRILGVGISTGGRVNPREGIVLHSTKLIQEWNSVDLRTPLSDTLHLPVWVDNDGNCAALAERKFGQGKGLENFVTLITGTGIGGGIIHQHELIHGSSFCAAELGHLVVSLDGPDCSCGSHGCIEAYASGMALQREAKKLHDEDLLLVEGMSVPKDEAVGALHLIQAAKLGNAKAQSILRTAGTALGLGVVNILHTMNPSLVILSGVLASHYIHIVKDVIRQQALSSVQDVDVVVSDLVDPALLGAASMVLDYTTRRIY
inactive: [1] -0.013 | [2] -0.003 | [3] 0.003 | [4] -0.081 | [5] 0.025 | [6] -0.042 | [7] 0.008 | [8] 0.061 | [9] -0.008 | [10] -0.006 | [11] 0.056 | [13] 0.023 | [14] 0.012 | [15] 0.017
active: [12] -0.443
